Compound activity (PubChem BioAssay)
TexasRed fluor: Texas Red fluorescence interference in TRb-SRC2 counter-screen. TRb/SRC2 Texas Red total fluorescence interference. Potency, µM (doses to about 106 µM), for the others: at the highest dose fluorescence change, negative = quenching. actives 0.29% (n = 280,000). AID 1479; active means well fitted curve in either direction with a large enough effect; inconclusive means small, poorly fitted or top-dose-only effect
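Human TRb ligand-binding domain at 0.6 uM with 20 nM Texas Red SRC2 peptide in Tris buffer containing 1 uM T3 and 5% DMSO, incubated with compound 5 h at ambient temperature. Total fluorescence (555/632 nm) calculated as parallel + 2 × perpendicular.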
TRb-SRC2 inh: inhibitors of human thyroid hormone receptor beta-SRC2 interaction; P10828; TRbeta-SRC2 peptide binding, fluorescence polarization; receptor liganded with 1 µM T3; Potency, µM (doses to about 106 µM), for inactives: at the top dose activity change, negative = inhibition, hits mostly inhibitors; actives 0.065% (n = 280,000);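 further: plate controls were bound peptide for no effect and peptide without receptor for full effect; nearly all actives have a fitted effect of over 50% in size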
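Read-out is fluorescence polarization (555 nm excitation, 632 nm emission) of a Texas Red SRC2 coactivator peptide; loss of signal reflects blocked binding to human TRb ligand-binding domain in the presence of 1 uM T3.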
Tau fluor counter: counter-screen for tau fibril formation inhibitors | actives 0.93% (n = 280,000) | tau K18 P301L Alexa594 fluorescence, heparin fibrillization | Potency, µM (titrated, usually from 57.7 µM), without a hit: at the top dose activity change, negative = decrease; further: nearly all actives have a fitted effect of over 55% in size
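Human K18 P301L tau (15 uM unlabeled plus 0.24 uM Alexa 594-labeled, final) in 100 mM sodium acetate pH 7 was mixed with compound and 20 uM heparin and incubated 6 hr at 37 C.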
Tau fibril FP: tau fibrillization inhibition (FP); P10636; K18 P301L tau heparin fibrillization, Alexa594 FP, 6 h; Potency, µM (top dose mostly 57.7 µM), for inactives: top-dose activity, negative = inhibition, actives largely listed as inhibitors; actives 0.39% (n = 280,000); AID 1468; further: nearly all actives have a fitted effect of over 55% in size
Target sequence (P10636 561-689 P618L limits assumed): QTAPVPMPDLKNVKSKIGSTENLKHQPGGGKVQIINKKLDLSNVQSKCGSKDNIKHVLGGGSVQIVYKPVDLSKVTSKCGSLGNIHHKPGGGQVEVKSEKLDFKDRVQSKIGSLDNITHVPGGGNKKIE
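Quantitative HTS format: compounds meet 15 uM recombinant K18 P301L tau and Alexa 594-tau tracer in 100 mM sodium acetate pH 7; 20 uM heparin triggers fibrillization at 37 C over 6 hr; FP gives the signal.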
GoLoco inh red: blocks human Gai1 binding to RGS12 GoLoco peptide, red readout; actives 0.44% (n = 230,000); Gai1:RGS12 GoLoco peptide FP, rhodamine, 10 min; AID 880; P63096; Potency, µM (highest dose often 61.6 µM), without a hit: at the top dose activity, negative = inhibition, actives largely listed as inhibitors; active means well fitted inhibition curve with a large enough effect, not every such curve was filed as active; inactive means no such curve, though single readings can be large or run the other way; further: nearly all actives have a fitted effect of over 30% in size
Target sequence (P63096 whole entry, looked up): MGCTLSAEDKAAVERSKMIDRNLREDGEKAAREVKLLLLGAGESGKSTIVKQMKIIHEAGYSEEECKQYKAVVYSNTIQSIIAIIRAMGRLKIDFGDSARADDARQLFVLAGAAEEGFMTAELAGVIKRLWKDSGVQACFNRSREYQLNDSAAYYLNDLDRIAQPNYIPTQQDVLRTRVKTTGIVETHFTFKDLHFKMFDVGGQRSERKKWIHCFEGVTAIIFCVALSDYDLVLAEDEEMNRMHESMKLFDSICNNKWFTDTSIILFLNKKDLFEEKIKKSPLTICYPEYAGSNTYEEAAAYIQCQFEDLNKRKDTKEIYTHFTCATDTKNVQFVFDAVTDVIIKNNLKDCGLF
Tau ThT inhib: inhibitors of human tau fibril formation, thioflavin T binding. recombinant tau K18 P301L (four-repeat tau fragment), heparin-induced fibrillization, ThT fluorescence. Potency, µM (doses to about 57.4 µM), without a hit: at the highest dose activity, negative = inhibition, usual class: inhibitors. actives 2.1% (n = 270,000). AID 1460; further: nearly all actives have a fitted effect of over 55% in size
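In this qHTS, human K18 P301L tau is incubated with compound and heparin for 6 hr at 37 C, and Thioflavin T fluorescence then reports fibril load.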
The depositor's hits bear a star; ! = not active in a repeat; [ ] = remark or other dose. Shown are actives, neighbours in structure and some others; about 3.2% of the full set was active somewhere. Unless noted, the call rests on the fitted dose curve; in most records, active means well fitted curve in the direction sought with a large enough effect; inconclusive means small, poorly fitted or top-dose-only effect, or another doubt; inactive means no such curve, though single readings can be large; an effect the other way counts as inactive or inconclusive. Unless noted, on the % scale 0 is the no-effect control and ±100 the full control effect; potency means the concentration at half of the fitted maximal effect.

For COc1ccccc1NC(=O)c1sc2ncn(Cc3cccc4ccccc34)c(=O)c2c1C the results were TexasRed fluor 0.89µM*[quencher], TRb-SRC2 inh inconclusive, Tau fluor counter -5%, Tau fibril FP 14%, GoLoco inh red 39% and Tau ThT inhib -5%.
Screening Cc1nn(-c2ccccc2)c(N)c1N=O returned TexasRed fluor -5%, TRb-SRC2 inh 0%, Tau fluor counter 0%, Tau fibril FP 1%, GoLoco inh red 4% and Tau ThT inhib -3%.
Cc1ccn2c(Nc3ccccc3)c(-c3c[nH]c4ccccc34)nc2c1 was read as TexasRed fluor inconclusive, TRb-SRC2 inh 0%, Tau fluor counter 11µM*[quencher], Tau fibril FP inconclusive and Tau ThT inhib inconclusive.
`COC(=O)c1ccc(-c2ccc(C3C4C=CCC(C)C4C(=O)N3Cc3ccccc3)c(F)c2)cc1` (stereo unspecified) gave TexasRed fluor 0% and TRb-SRC2 inh -1%.
Screening O=C1/C(=C/c2ccco2)SC(=S)N1CC1CCCO1 (stereo unspecified) returned TexasRed fluor 2%, TRb-SRC2 inh -7%, Tau fluor counter inconclusive, Tau fibril FP inconclusive, GoLoco inh red 75% and Tau ThT inhib 20µM*.
`COc1ccccc1N1CCN(C2=CC(=O)CCC2)CC1` gave TexasRed fluor 1%, TRb-SRC2 inh 5%, Tau fluor counter -8%, Tau fibril FP -16%, GoLoco inh red -1% and Tau ThT inhib inconclusive.
`O=C1/C(=C/c2cccnc2)CCC/C1=C\c1cccnc1` gave TexasRed fluor 3%, TRb-SRC2 inh -7%, Tau fluor counter -16%, Tau fibril FP inconclusive, GoLoco inh red 1% and Tau ThT inhib 6.3µM*.
Screening Cc1ccccc1C1=CCN(c2ncc(NC(=O)c3ccc(Cl)cc3)cc2C(=O)O)CC1 returned TexasRed fluor -4%, TRb-SRC2 inh 11%, Tau fluor counter -28%, Tau fibril FP inconclusive and Tau ThT inhib 14µM*.
For NS(=O)(=O)c1ccc(Sc2nc3ccccc3s2)c([N+](=O)[O-])c1 the results were TexasRed fluor -5%, TRb-SRC2 inh 1%, Tau fluor counter inconclusive, Tau fibril FP 4% and GoLoco inh red 18%.
COc1ccccc1NS(=O)(=O)c1cc(NC(=O)Nc2ccccc2)ccc1N1CCCCC1 was read as TexasRed fluor -4%, TRb-SRC2 inh 3%, Tau fluor counter inconclusive, Tau fibril FP 22µM*, GoLoco inh red 4% and Tau ThT inhib 17%.
Screening CCCCN(CCCNC(=O)c1cc(Nc2ccc(OC)c(OC)c2)nc2ccccc12)c1ccccc1 returned TexasRed fluor 0%, TRb-SRC2 inh 9%, Tau fluor counter 7.1µM*[quencher], Tau fibril FP 12% and Tau ThT inhib -16%.
For CC1(O)/C=C\C=C(\CO)C2CC(C)(C)C2(O)CC1 (stereo unspecified) the results were TexasRed fluor -2%, TRb-SRC2 inh 3%, Tau fluor counter -21%, Tau fibril FP -4%, GoLoco inh red 2% and Tau ThT inhib -17%.
`CN(C)c1ccc(C(=S)Nc2ccccc2)cc1` gave TexasRed fluor -1%, TRb-SRC2 inh 2%, Tau fluor counter -23%, Tau fibril FP 1%, GoLoco inh red -9% and Tau ThT inhib inconclusive.
For CC(=O)O[C@H]1CC[C@@]2(C)[C@@H](CC[C@H]3[C@H]2CC(=O)[C@@]2(C)[C@@H]3C[C@H]3CC(C)=CC(=O)[C@H]32)C1 the results were GoLoco inh red 1%[14.2 µM].
Screening CC1(C)S[C@@H]2[C@H](NC(=O)[C@H](C(=O)O)c3ccsc3)C(=O)N2[C@H]1C(=O)O returned TexasRed fluor -1%, TRb-SRC2 inh 2%, Tau fluor counter -1%, Tau fibril FP -1%, GoLoco inh red 25µM*! and Tau ThT inhib -2%.
